Source: ChEMBL document CHEMBL4513149, “CO-ADD screening of MMV (CH) - MMV compounds” (2021)
Entries with a potency or affinity are not part of this list.

Assays:
Klebsiella pneumoniae = conditions: Concentration 20 uM; ASSAY_TEST Inhibition of Bacterial Growth; detection method Absorption (OD600); MEDIA CAMHB; plate type 384well; NBS; CORNING #3640; time 18 hr
Candida albicans = conditions: 20 µM
Cryptococcus neoformans = conditions: Concentration 20 uM; ASSAY_TEST Inhibition of Fungal Growth; detection method Resazurin; Absorption (OD600-OD570); plate type 384well; NBS; CORNING #3640

Compound	Inhibition (Klebsiella pneumoniae) [%]	Inhibition (Candida albicans) [%]	Inhibition (Cryptococcus neoformans) [%]
Cc1nnc(NCc2cccc(Cl)c2)c2ccccc12	13.85	3.34	-11.95
O=C(NCc1ccco1)N1CCN(Cc2ccc(Cl)s2)CC1	5.01	2.08	-2.89
Cl.NCC(c1cccs1)S(=O)(=O)c1ccccc1 (configuration not stated)	-0.58	3.86	-1.15
Cl.c1ccc(Oc2ccc(-c3cc(N4CCNCC4)[nH]n3)cc2)cc1	-6.32	2.61	-9.84
CCc1ccc([C@@H]2C[C@H](C(F)(F)F)n3ncc(C(=O)NCc4ccc(OC)cc4)c3N2)cc1	2.88	5.42	-1.28
Nc1nccc2ccc(Oc3ccncc3)cc12	18.43	1.98	-6.05
Cc1ccc(NC(=O)c2cc(S(=O)(=O)NC(C)(C)C)ccc2C)nc1	13.76	1.54	-5.42
CC(=O)N1CCc2cc3nc(C)cc(C)c3cc21	14.03	4.19	-7.03
Cc1ccc(NC(=O)c2nc[nH]c2C(=O)Nc2nc3ccccc3[nH]2)c(C)c1	13.9	23.3	-8.94
CN(C)CCNC(=O)N1CCCN(c2ncnc3cc(-c4ccccc4)sc23)CC1	15.92	2.85	-8.19
CS(=O)(=O)c1ccccc1C(=O)N(Cc1ccccc1)c1ccccc1	9.63	3.84	-8.51
Cc1ccc(S(=O)(=O)Nc2ccc(CN3CCN(C(=O)c4cccc(C#N)c4)CC3)cc2)cc1	10.93	-0.01	-7.61
FC(F)(F)c1cc(NCCc2ccccc2)nc(-c2ccccn2)n1	-3.94	1.73	-6.05
Cl.c1ccc(C[C@@H]2CN(c3nccc(Oc4ccc(-n5ccnc5)cc4)n3)CCN2)cc1	13.63	3.57	-6.59
COc1cccc(OC)c1C(=O)Nc1ccc(Cl)c(-c2nc3ccccc3s2)c1	2.41	4.58	-8.77
O=C(NCCN1CCCC1)c1cc(NCCCCN2CCC(F)(F)CC2)nc2ccc(Cl)cc12	15.7	2.73	24.05
CC(C)C(C(=O)Nc1ccc(S(=O)(=O)N(C)C)cc1)c1ccc(Cl)cc1 (configuration not stated)	-12.7	4.83	-3.24

Compound	Inhibition (Klebsiella pneumoniae) [%]	Inhibition (Candida albicans) [%]	Inhibition (Cryptococcus neoformans) [%]
Cc1nn2c(O)c3c(nc2c1-c1ccc(F)cc1)CCCC3	11.6	3.69	-6.74
CC(C)(C)c1ccc(N[C@@H]2CCCC[C@H]2NC(=O)c2ccco2)cc1	-12.61	5.24	-2.08
CC(C)(C)OC(=O)N1CCC(Cn2nc(-c3cnc4ccccc4c3)c3c(N)ncnc32)CC1	15.77	2.29	-9.75
CN1CCN(S(=O)(=O)c2ccc(-c3ccc4c(Nc5ccc6nn[nH]c6c5)ccnc4c3)cc2)CC1	5.15	4.6	-7.38
CCOc1ccc(-c2nc(CNCCc3ccc(F)cc3)cs2)cc1	12.06	7.53	-5.87
N#Cc1nc(-c2ccccc2)oc1S(=O)(=O)c1ccc(Cl)cc1	-0.86	3.69	-7.91
COc1ccc(-c2cnc3cnc(-c4cccc(OC(C)C)c4)cn23)cc1	4.82	11.6	-13.72
Cc1nnc(NC(=O)c2cn(-c3ccccc3)nc2-c2ccccc2C)o1	13	4.27	-7.03
O=C(NC1CC1)c1ccc(CSCc2ccccc2Cl)o1	1.21	7.77	-0.4
O=C(C1CCN(c2nnc(-n3cccc3)s2)CC1)N1CCC(Cc2ccccc2)CC1	11.79	4.63	-9.35
FC(F)(F)c1ccc(N(c2cccnc2)C2CCN(c3ccc(C(F)(F)F)cn3)CC2)cc1	14.96	2.59	-3.19
COc1cccc(NC(=O)c2c(NC(=O)c3cccnc3)sc3c2CCC3)c1	13.46	9.13	-5.87
O=C1Nc2ccc(Br)cc2C12NCCc1c2[nH]c2ccccc12 (configuration not stated)	4.49	2.19	-1.68
CC(C(=O)N1CCCC1)N1CCN(S(=O)(=O)c2ccc(C(C)(C)C)cc2)CC1 (configuration not stated)	0.26	2.42	-10.06
COc1ccc2nc(C)cc(OCC(=O)NCc3ccccc3)c2c1	19.56	2.81	-4.71
Clc1ccc(Cl)c(CO[C@H]2CCCC[C@@H]2n2ccnc2)c1	15.52	2.99	2.84
CCOC(=O)c1cc(-c2csc(Nc3c(C)cc(C)cc3C)n2)on1	16.59	2.27	-12.46
